Consider 28 molecules from PubChem BioAssay (NCATS).

In assay [1] the target is Cytochrome P450 2D6 (Homo sapiens) (UniProt P10635). The assay can be described thus: Cytochrome P450 family 2 subfamily D member 6 (CYP2D6) small molecule antagonists: luciferase biochemical (cell-free) qHTS assay (AID 1645840). Further: nearly all actives have a fitted effect of over 55% in size. Further: potency means the concentration at half of the fitted maximal effect. A digest of the protocol: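 P450-Glo luminescent screen: recombinant CYP2D6 enzyme–proluciferin substrate mix preincubated with compound 10 min at room temperature, then NADPH regeneration added for 1 h at room temperature. Detection reagent added for 20 min; luciferin light read as relative luminescence units.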
Chain of Cytochrome P450 2D6 (Homo sapiens) (P10635 whole entry, looked up): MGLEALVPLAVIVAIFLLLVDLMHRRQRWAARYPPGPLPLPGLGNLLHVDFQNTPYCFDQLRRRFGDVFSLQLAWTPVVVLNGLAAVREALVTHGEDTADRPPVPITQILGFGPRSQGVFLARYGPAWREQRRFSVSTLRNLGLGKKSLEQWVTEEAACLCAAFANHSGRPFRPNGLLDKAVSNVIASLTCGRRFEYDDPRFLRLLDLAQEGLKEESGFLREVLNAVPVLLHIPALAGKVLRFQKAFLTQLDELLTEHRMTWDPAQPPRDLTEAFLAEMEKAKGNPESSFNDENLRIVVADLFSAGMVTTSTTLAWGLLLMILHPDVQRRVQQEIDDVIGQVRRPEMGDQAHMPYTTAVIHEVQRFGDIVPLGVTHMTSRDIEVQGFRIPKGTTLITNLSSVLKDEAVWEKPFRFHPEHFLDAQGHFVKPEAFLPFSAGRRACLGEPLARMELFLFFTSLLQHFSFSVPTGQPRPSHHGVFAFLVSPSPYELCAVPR
On the technique in general: qHTS replaces the single test concentration by a dilution series.

Assay [2] has as its target Cytochrome P450 2C9 (Homo sapiens) (UniProt P11712). The assay can be described thus: Cytochrome P450 family 2 subfamily C member 9 (CYP2C9) small molecule antagonists: luciferase biochemical (cell-free) qHTS assay (AID 1645842). Further: nearly all actives have a fitted effect of over 55% in size. Further: potency means the concentration at half of the fitted maximal effect. Summed up:
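Luminescence, after 20 min with luciferin detection reagent, reflected CYP2C9 turnover during a 1 h NADPH-driven reaction at 37C. Enzyme-substrate mix contained 0.4% bovine serum albumin and was preincubated with compound 10 min at room temperature.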

The target in assay [3] is Rap guanine nucleotide exchange factor 3 (Homo sapiens) (UniProt O95398). The assay can be described thus: Confirmatory qHTS for antagonist of cAMP-regulated guanine nucleotide exchange factor 3 (EPAC1) (AID 1645880; active means well fitted curve in the direction sought with a large enough effect; an effect the other way counts as inactive or inconclusive; further: potency means the concentration at half of the fitted maximal effect; nearly all actives have a fitted effect of over 55% in size). A digest of the protocol:
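Nucleotide exchange uses 100 nM EPAC1, 250 nM RAP1B-BODIPY-GDP and 50 uM GDP, with compounds in a concentration-titration series. After 5 min at room temperature, fluorescence (480 nm ex/540 nm em) is read every 5 min for 30 min. Data are normalized to control ATA and DMSO.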

Assay [4] shares this target. The experiment in a line: Confirmatory qHTS for agonist of cAMP-regulated guanine nucleotide exchange factor 3 (EPAC1) (AID 1645881; active means well fitted curve in the direction sought with a large enough effect; an effect the other way counts as inactive or inconclusive;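 further: EPAC1 catalysed release of BODIPY-GDP from Rap1B seen as fluorescence loss; nearly all actives have a fitted effect of over 75% in size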).
Assay [5] has as its target Rap guanine nucleotide exchange factor 4 (Homo sapiens) (UniProt Q8WZA2). The assay can be described thus: Confirmatory qHTS for agonist of cAMP-regulated guanine nucleotide exchange factor 4 (EPAC2) (AID 1645884; active means well fitted curve in the direction sought with a large enough effect; an effect the other way counts as inactive or inconclusive;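 further: nucleotide exchange releases bodipy-GDP from Rap1 and this lowers its fluorescence; nearly all actives have a fitted effect of over 65% in size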).
For assay [6] the target is unchanged. The experiment in a line: Confirmatory qHTS for antagonist of cAMP-regulated guanine nucleotide exchange factor 4 (EPAC2) (AID 1645885; active means well fitted curve in the direction sought with a large enough effect; an effect the other way counts as inactive or inconclusive; further: nearly all actives have a fitted effect of over 25% in size).
Assay [7] addresses Rap guanine nucleotide exchange factor 3 (Homo sapiens) (UniProt O95398). The assay can be described thus: Counterscreen qHTS for antagonist of cAMP-regulated guanine nucleotide exchange factor 3 (EPAC1) (AID 1645888; active means well fitted curve in the direction sought with a large enough effect; an effect the other way counts as inactive or inconclusive;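 further: fluorescence loss as bound BODIPY-GDP is released from Rap1B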). Summed up: (§1)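 Rap1B–BODIPY-GDP (250 nM) with 50 uM GDP; compounds pin-transferred to 9.74 nM–152 uM final (activator) or from 7.32 nM upwards (inhibitor). Fluorescence Ex/Em 480/540 nm read at 5 and 30 min, then after adding cAMP or buffer, at room temperature.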
(Counterscreens check selectivity or assay interference.)

Assay [8] has the same target. The experiment in a line: Counterscreen qHTS for agonist of cAMP-regulated guanine nucleotide exchange factor 3 (EPAC1) (AID 1645889; active means well fitted curve in the direction sought with a large enough effect; an effect the other way counts as inactive or inconclusive; further: nearly all actives have a fitted effect of over 40% in size). Summed up: as §1

Structures are written as SMILES. Results filed as inconclusive are left out. The source made the active and inactive calls. Unless noted, the call rests on the fitted dose curve; in most records, active means well fitted curve in the direction sought with a large enough effect in the repeat runs; inconclusive means weak or mixed curves; inactive means no such curve, though single readings can be large; an effect the other way counts as inactive or inconclusive.

Chain of Cytochrome P450 2C9 (Homo sapiens) (P11712 whole entry, looked up): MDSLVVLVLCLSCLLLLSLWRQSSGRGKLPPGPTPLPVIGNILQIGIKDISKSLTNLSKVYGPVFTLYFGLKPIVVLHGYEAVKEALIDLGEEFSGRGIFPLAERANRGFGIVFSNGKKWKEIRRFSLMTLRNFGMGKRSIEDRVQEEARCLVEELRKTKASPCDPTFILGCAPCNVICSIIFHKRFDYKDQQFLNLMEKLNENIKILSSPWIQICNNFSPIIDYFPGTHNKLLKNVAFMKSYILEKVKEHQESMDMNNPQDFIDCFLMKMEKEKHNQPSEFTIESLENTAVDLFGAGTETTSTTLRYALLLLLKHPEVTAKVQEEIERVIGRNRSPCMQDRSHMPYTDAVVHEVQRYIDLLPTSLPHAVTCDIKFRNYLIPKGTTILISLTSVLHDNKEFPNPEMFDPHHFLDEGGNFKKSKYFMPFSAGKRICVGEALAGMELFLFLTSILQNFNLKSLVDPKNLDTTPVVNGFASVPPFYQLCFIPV
Chain of Rap guanine nucleotide exchange factor 3 (Homo sapiens) (O95398 whole entry, looked up): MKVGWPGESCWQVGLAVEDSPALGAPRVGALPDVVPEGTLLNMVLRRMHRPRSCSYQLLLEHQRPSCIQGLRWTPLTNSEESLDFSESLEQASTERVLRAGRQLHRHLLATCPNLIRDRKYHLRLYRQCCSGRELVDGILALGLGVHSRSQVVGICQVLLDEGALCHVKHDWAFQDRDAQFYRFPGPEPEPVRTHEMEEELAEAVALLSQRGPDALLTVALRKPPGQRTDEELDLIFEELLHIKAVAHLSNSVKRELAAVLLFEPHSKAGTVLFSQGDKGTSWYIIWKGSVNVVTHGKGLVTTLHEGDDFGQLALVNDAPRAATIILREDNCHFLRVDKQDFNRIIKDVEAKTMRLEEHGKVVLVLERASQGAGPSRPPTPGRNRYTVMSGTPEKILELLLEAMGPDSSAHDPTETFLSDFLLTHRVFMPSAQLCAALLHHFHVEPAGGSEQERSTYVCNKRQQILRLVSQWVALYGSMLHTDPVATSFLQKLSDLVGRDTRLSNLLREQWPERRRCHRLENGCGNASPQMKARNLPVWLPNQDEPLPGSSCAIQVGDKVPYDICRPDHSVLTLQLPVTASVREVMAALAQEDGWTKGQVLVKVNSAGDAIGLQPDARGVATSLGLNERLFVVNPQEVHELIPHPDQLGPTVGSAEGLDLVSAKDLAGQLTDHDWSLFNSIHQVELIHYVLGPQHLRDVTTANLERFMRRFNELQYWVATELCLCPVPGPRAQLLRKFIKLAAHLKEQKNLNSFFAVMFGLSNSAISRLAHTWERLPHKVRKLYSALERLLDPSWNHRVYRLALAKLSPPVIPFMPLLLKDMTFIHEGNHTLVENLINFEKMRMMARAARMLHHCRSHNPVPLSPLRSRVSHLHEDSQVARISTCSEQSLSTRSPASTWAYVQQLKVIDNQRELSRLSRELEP
Chain of Rap guanine nucleotide exchange factor 4 (Homo sapiens) (Q8WZA2 whole entry, looked up): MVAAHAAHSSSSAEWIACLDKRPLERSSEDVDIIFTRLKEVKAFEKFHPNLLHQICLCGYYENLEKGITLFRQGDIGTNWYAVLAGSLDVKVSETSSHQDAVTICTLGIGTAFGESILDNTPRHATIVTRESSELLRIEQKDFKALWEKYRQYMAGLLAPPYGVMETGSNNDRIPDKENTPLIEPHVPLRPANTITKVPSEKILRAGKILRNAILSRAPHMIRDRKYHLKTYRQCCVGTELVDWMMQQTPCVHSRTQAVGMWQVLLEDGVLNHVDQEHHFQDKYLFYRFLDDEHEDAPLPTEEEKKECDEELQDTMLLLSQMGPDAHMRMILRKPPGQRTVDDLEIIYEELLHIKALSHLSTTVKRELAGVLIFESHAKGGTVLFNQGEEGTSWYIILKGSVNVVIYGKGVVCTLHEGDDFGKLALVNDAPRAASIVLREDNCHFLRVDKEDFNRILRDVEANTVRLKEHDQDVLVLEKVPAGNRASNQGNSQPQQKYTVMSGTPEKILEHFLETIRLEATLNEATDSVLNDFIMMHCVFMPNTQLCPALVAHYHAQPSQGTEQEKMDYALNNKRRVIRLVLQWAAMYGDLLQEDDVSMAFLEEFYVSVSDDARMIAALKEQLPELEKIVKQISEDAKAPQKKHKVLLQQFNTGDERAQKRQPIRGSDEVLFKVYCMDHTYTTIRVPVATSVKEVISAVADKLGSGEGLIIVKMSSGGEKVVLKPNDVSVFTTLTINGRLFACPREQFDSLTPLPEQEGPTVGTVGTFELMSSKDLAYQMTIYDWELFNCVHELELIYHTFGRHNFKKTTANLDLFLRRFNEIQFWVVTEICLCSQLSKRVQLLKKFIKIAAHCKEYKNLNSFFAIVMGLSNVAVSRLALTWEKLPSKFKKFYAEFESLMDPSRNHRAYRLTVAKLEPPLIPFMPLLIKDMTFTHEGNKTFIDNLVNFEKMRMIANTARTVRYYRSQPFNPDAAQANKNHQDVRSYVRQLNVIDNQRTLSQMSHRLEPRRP

Take `Cc1cccc(OCCCSc2nc(-c3ccc(C(C)(C)C)cc3)nc3cc(=O)[nH]n23)c1C`: the Potency entry in assay [1], in assay [4], in assay [5], in assay [6], in assay [7] and in assay [8] was “inactive” in each case. For the same molecule, the Potency is 13.5 µM (active) in assay [2] and 37.9 µM (active) in assay [3].

As to `O=C(CSc1nc(-c2ccc(F)cc2)[nH]c1-c1ccc(F)cc1)Nc1ccc2c(c1)OCO2`, the Potency in assay [1] was 2.13 µM (active); in assay [2], 0.849 µM (active).

On to `CCOc1ccccc1NC(=O)Nc1nnc(N2CCCC(C)C2)s1` (stereo not drawn), for which the Potency result in assay [1] was “inactive”. In addition, the Potency in assay [2] was 10.7 µM (active).

Take `C[C@H]1[C@@H](OC(=O)CCC(=O)O)O[C@@H]2O[C@]3(C)CC[C@H]4[C@H](C)CC[C@@H]1[C@@]24OO3`: the Potency result in assay [1] and in assay [2] was “inactive” each time.

For the molecule `CCOc1ccccc1CNC(=O)C1CCN(S(=O)(=O)c2c(C)noc2/C=C/c2ccccc2F)CC1`, the Potency result in assay [1] was “inactive”. For the same molecule, in assay [2], the Potency was 0.151 µM (active).

On to `CCCOCc1cc(CN2CCN(c3cccc(Cl)c3)CC2)c(O)c2ncccc12`, for which the Potency entry in assay [1] is “inactive”. Besides, the Potency in assay [2] was 6.74 µM (active).

Turning to `COc1cc(=O)n2c(c1C(=O)NCc1ccc3c(c1)OCO3)CCN(C(=O)c1ccc(C)cc1C)CC2`, the Potency was 10.7 µM (active) in assay [1] and 19 µM (active) in assay [2].

In the case of `COc1cccc(Cn2c(SCC(=O)N3CCN(c4ccc(F)cc4)CC3)nc3ccccc32)c1`, the Potency is 10.7 µM (active) in assay [1] and 2.13 µM (active) in assay [2].

For `CN(C)S(=O)(=O)n1cc(/C=C(\NC(=O)c2ccccc2)C(=O)NCCCn2ccnc2)c2ccccc21`, the Potency in assay [1] was 0.0535 µM (active); in assay [2], 0.213 µM (active).

For the molecule `CC1=C(C(=O)Nc2cccc(C(N)=O)c2)C(c2ccccc2Cl)N=C(Nc2nc3ccccc3o2)N1` (stereo not drawn), the figures for the Potency in assay [1] and in assay [2] were 8.49 µM (active) and 0.19 µM (active), respectively.

For the molecule `Cc1ccccc1-n1c(SCc2ccc(Cl)cc2)nc2[nH]ncc2c1=O`, the figures for the Potency in assay [1] and in assay [2] were 21.3 µM (active) and 2.39 µM (active), respectively.

Take `COc1ccc(Cn2c(CCC(=O)Nc3ccc(C)c(C)c3)nc3cccnc32)cc1`: the Potency result in assay [1] was “inactive”. Further, the Potency in assay [2] was 7.56 µM (active).

`CCOc1ccc(NC(=O)Cn2cc(C(=O)c3cccs3)c3ccccc32)cc1`: the Potency entry in assay [1] is “inactive”. For the same molecule, the Potency in assay [2] is 1.69 µM (active).

In the case of `CCOc1cc(CNC(=O)c2ccc(C)c(NC(=O)c3nsc4ccccc34)c2)ccc1OC`, the Potency entry in assay [1] was “inactive”. Further, the Potency in assay [2] is 1.51 µM (active).

With `C=CCNCCCCCC[N+](C)(C)C`, the Potency entry in assay [1] and in assay [2] was “inactive” throughout.

Turning to `CCOc1ccccc1NC(=O)CSc1nc2ccccc2c2nc(CCn3cncc3C)nn12`, the Potency was 10.7 µM (active) in assay [1] and 0.952 µM (active) in assay [2].

For `CCOc1ccc(CCNC(=O)C2CCCN(c3nnc(C)c4c(C)n(-c5ccccc5)nc34)C2)cc1` (stereo not drawn), the Potency is 4.77 µM (active) in assay [1] and 3.01 µM (active) in assay [2].

Turning to `Cc1ccc([S+](=O)([O-])NC2(c3ccccc3)CCCCC2)cc1`, the Potency result in assay [1] is “inactive”. Also, the Potency in assay [2] was 2.68 µM (active).

Turning to `CC1(C#N)CCN(c2c(C(=O)N3CCN(C(=O)N4CCCC4)CC3)cnc3c(F)cc(F)cc23)CC1`, the Potency result in assay [1] is “inactive”. In addition, in assay [2], the Potency was 12 µM (active).

As to `CC(C)(C)c1ccc(-c2nc(SCCCOc3ccccc3)n3[nH]c(=O)cc3n2)cc1`, the Potency entry in assay [1], in assay [4], in assay [5], in assay [6], in assay [7] and in assay [8] was “inactive” throughout. Moreover, the Potency in assay [2] was 10.7 µM (active); in assay [3] it was 60.1 µM (active).

On to `Cc1ccc(S(=O)(=O)NC2CCC(C(C)(C)C)CC2)cc1` (stereo not drawn), for which, in assay [1], the Potency result was “inactive”. In addition, the Potency in assay [2] was 2.68 µM (active).

Consider `COc1ccccc1OCCn1c(NC(=O)c2ccccc2Cl)nc2ccccc21`, for which the Potency entry in assay [1] was “inactive”. For the same molecule, the Potency in assay [2] was 3.79 µM (active).

For the molecule `NS(=O)(=O)c1ccc(Cc2c(-c3cccc(-c4ccccc4)c3)nn(-c3nc(C(=O)O)cs3)c2C2CC2)cc1`, the Potency in assay [1] was 21.3 µM (active); in assay [2] it was 23.9 µM (active).

Turning to `COc1cc(C(c2c(C)[nH][nH]c2=O)c2c(C)[nH][nH]c2=O)ccc1OC(=O)c1ccccc1F`, the Potency result in assay [1] is “inactive”. Moreover, the Potency in assay [2] was 10.7 µM (active).

As for `O=C(O)C1CSC(C(=O)O)N1` (stereo not drawn), the Potency entry in assay [1] and in assay [2] was “inactive” in each case.

Consider `Cc1ccc(-n2ncc3c(NCCCn4ccnc4)ncnc32)cc1Cl`, for which the Potency in assay [1] was 3.79 µM (active); in assay [2] it was 0.601 µM (active).

Regarding `Oc1c(C(c2ccc(Cl)cc2Cl)N2CCN(Cc3ccccc3)CC2)sc2nc(-c3ccco3)nn12` (stereo not drawn), the Potency was 7.56 µM (active) in assay [1] and 6.01 µM (active) in assay [2].

Take `Cc1nnc(N2CCC(C(=O)NCCc3ccccc3Cl)CC2)c2nn(-c3ccccc3)c(C)c12`: the Potency in assay [1] was 2.13 µM (active); in assay [2] it was 1.9 µM (active).
